Assay results published in PubChem BioAssay (NCI).
About 83,000 compounds went through this panel and 20% of them were active in at least one assay; those are over-represented in the sample as a whole.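 Assay: single dose, 48 h. Readout: percent growth (0 = no net growth; negative = cell death). Active: <10.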 A number with no mark means an inactive call. Calls of active or inactive are those of the source.

How the values were obtained:
Assay in all cases: NCI-60 one-dose screen, 48 h (100 = growth as untreated, 0 = no growth, -100 = all killed)
Conditions in all cases: 10 µM unless noted
HT29 colon = test system: HT29 colon
SNB-75 CNS = test system: SNB-75 CNS
SNB-19 CNS = test system: SNB-19 CNS
U251 CNS = test system: U251 CNS
PC-3 prostate = test system: PC-3 prostate
SK-MEL-5 melanoma = test system: SK-MEL-5 melanoma
UACC-62 melanoma = test system: UACC-62 melanoma
LOX IMVI melanoma = test system: LOX IMVI melanoma
SK-MEL-2 melanoma = test system: SK-MEL-2 melanoma
EKVX NSCLC = test system: EKVX NSCLC
SN12C renal = test system: SN12C renal
UO-31 renal = test system: UO-31 renal
TK-10 renal = test system: TK-10 renal
ACHN renal = test system: ACHN renal
CAKI-1 renal = test system: CAKI-1 renal
A498 renal = test system: A498 renal
MOLT-4 leukemia = test system: MOLT-4 leukemia
SR leukemia = test system: SR leukemia
SK-MEL-28 melanoma = test system: SK-MEL-28 melanoma
CCRF-CEM leukemia = test system: CCRF-CEM leukemia

SMILES | growth (HT29 colon) | growth (SNB-75 CNS) | growth (SNB-19 CNS) | growth (U251 CNS) | growth (PC-3 prostate) | growth (SK-MEL-5 melanoma) | growth (UACC-62 melanoma) | growth (LOX IMVI melanoma) | growth (SK-MEL-2 melanoma) | growth (EKVX NSCLC) | growth (SN12C renal) | growth (UO-31 renal) | growth (TK-10 renal) | growth (ACHN renal) | growth (CAKI-1 renal) | growth (A498 renal) | growth (MOLT-4 leukemia) | growth (SR leukemia) | growth (SK-MEL-28 melanoma) | growth (CCRF-CEM leukemia)
COc1c(O)cc2oc3cc(O)c(CC=C(C)C)c(O)c3c(=O)c2c1C/C=C(\C)CCC=C(C)C | 26.7% | 84.6% | 80.5% | 24.1% | 19.5% | 86.6% | 98.9% | -85.8% (active) | 75.3% | 81.5% | -8.91% (active) | 58.3% | 37.3% | 22.6% | 79.3% | 120% | 6.16% (active) | -18.2% (active) | – | –
CC[N+](CC)(CCOCCOCC[N+](CC)(CC)Cc1ccc([N+](=O)[O-])cc1)Cc1ccc([N+](=O)[O-])cc1 | 113% | 85.7% | 101% | 100% | 87.6% | 96.8% | 88.4% | 104% | – | 101% | 94.2% | 68.5% | 95% | 102% | 93.7% | – | – | 107% | 115% | 102%
COc1ccc(-n2nnc(C(=O)O)c2-c2cc(OC)c(OC)c(OC)c2)cc1 | 97.2% | 95.5% | 104% | 95.9% | 106% | 104% | 109% | 94.9% | 95% | – | 105% | 110% | 93.2% | – | 102% | – | 94% | 85.4% | 104% | 105%
c1cnc2n[nH]c(Nc3ncnc4c3sc3ncccc34)c2c1 | 95.4% | 84% | 101% | 97.1% | 104% | 102% | 87.1% | 85.6% | – | – | 99.7% | 98.5% | 103% | 97.8% | 104% | 91.3% | 97.9% | 101% | 99% | –
C=C1c2c(C)nn(-c3ccc(C#CCOC4OC(CO)C(O)C(O)C4O)cc3)c2N(C)C23C[C@H]1C1(C)c4c(C)nn(-c5ccc(C#CCOC6OC(CO)C(O)C(O)C6O)cc5)c4N(C)C(C)(C[C@H]12)C3 (some centres not stated) | 8.04% (active) | 6.04% (active) | 2.15% (active) | -35% (active) | -26.1% (active) | -74.7% (active) | -36.7% (active) | -42.4% (active) | -43.5% (active) | – | 8.29% (active) | 21.1% | – | 27.7% | -29.8% (active) | 4.38% (active) | -14.9% (active) | 6.31% (active) | 5.91% (active) | -30.2% (active)
CCOC(=O)c1ccccc1OC(=O)NNc1ccccc1 | 109% | 78.9% | 90.7% | 83.2% | 34.9% | 57.2% | 21.5% | 73.5% | – | 92.8% | 66.4% | 29.3% | 72.9% | 51.9% | 25.5% | 100% | 17.9% | 27.6% | 93.6% | 24.6%
Cc1nn(-c2ccc(Br)cc2)c2nc3c(nc12)C(=O)C(=O)c1ccccc1-3 | 99.8% | 85.7% | 92.5% | 103% | 87.7% | 89.6% | 90.6% | 88.1% | – | 80% | 95.5% | 63.7% | 140% | 93.1% | 94.9% | 106% | – | – | 96.3% | –
NNC(=O)C1CC2c3ccccc3C1c1ccccc12 (configuration not stated) | 104% | 90.8% | 107% | 110% | 98.5% | 110% | 97.1% | – | 109% | 115% | 97.8% | 93.8% | 97.5% | 117% | 103% | 129% | 105% | 89% | 108% | 82.8%
CC(C)[C@H]1CC[C@H]2[C@@H](CC[C@H]3[C@](C)(CN)CCC[C@]23C)C1 | -57.7% (active) | 69% | 98.1% | 6.81% (active) | 65.1% | 99.5% | 92.7% | – | 80.3% | 68.5% | 85.9% | 70.1% | 89.6% | 84% | 87.6% | 81.3% | 37.2% | – | 102% | –
CC(C)(C)c1ccc(S(=O)(=O)O)s1 | 106% | 92.4% | 95.5% | 105% | 52.7% | 109% | 93.8% | 102% | – | 92.7% | 97.7% | 40.1% | 110% | 96.3% | -3.29% (active) | 95.4% | 76.1% | 73.1% | 112% | 102%
COC(=O)c1ccc2c(c1)nc(-c1ccc(O)c(OC)c1)n2-c1cc(C(C)(C)C)[nH]n1 | 96.3% | 111% | 101% | 93.3% | 65.8% | 83.6% | 88.3% | 96.8% | 92.3% | – | 97.7% | 50.9% | – | 108% | – | 90.5% | 81.2% | – | 118% | 93.1%
COc1cc(C2NC(c3ccc(Cl)cc3)C(C)C(=NC(=O)c3cnccn3)C2C)cc(OC)c1OC (configuration not stated) | 67.8% | 90.9% | 86.7% | 77.9% | 88.8% | 82.3% | 101% | – | 97.3% | 99.3% | 107% | 83% | 103% | 102% | 84.7% | 112% | 85.3% | 106% | 110% | 92.4%
O=C(Nc1ccccc1Cl)c1cnc2ccc(C3CCNCC3)cn12 | 18% | -6.82% (active) | 84.6% | 88.4% | 72.1% | 90.6% | 93.6% | – | 92.4% | 38.5% | 58.8% | -9.91% (active) | -13.2% (active) | 12.7% | -40.1% (active) | 36.6% | 62.5% | 93% | – | 112%
COc1ccc(OC)c(/C=C/c2nc(=S)n(-c3ccc(Cl)cc3)[nH]2)c1 | 65.4% | 42.5% | 51.2% | 53.3% | 58.6% | 32.5% | 42.8% | – | 71.2% | 75.2% | 66.2% | 47.1% | 88.8% | 71.2% | – | – | – | 38.3% | 72.7% | 60.6%
O=[N+]([O-])c1cnc(Sc2ccncn2)c([N+](=O)[O-])c1 | 76.5% | 95.2% | 102% | 100% | 96.3% | 92% | – | 96.8% | 110% | – | 96.9% | 48.8% | -37.8% (active) | -29.6% (active) | 64.9% | 87% | -41.2% (active) | 11.8% | 98.3% | -49.2% (active)
COc1ccc(/C(=C2\O[C@@H]([C@H](O)CO)[C@H]3OC(C)(C)O[C@@H]23)c2cc(OC)c(OC)c(OC)c2)cc1O | 111% | 55.9% | 76.8% | 90.6% | 51.8% | 74.3% | 95.1% | – | 77.5% | 97% | 95.6% | 90.1% | 106% | 78.5% | 105% | – | 78.1% | -13% (active) | – | 95.3%
O=C(Nc1nc(-c2ccc(Cl)cc2)cs1)c1cc(O)c(O)c(O)c1 | 71.9% | 36.7% | 25.9% | 23.5% | 46.9% | 24.6% | – | 1.72% (active) | 31.9% | – | 22.6% | 6.01% (active) | – | – | 8.69% (active) | 77.1% | 4.68% (active) | 0.551% (active) | 42.9% | 8.08% (active)
